Source: the supplement of paper PMC10849652
The full data set covers some 8,800 targets. This sample favours those with a hit. About 0.5% of all pairs of compound and target were hits.

How the values were obtained:
Test in all cases: log2 fold change, soluble protein after heating vs DMSO (PISA); higher = thermal stabilisation; K562 lysate, 10 uM; active = over 0.2 and 3.5 SD of the protein, either way, in both replicates (recomputed)
[1] = compound: CC1=C2C(=CC=C1)N=C(N(C2=O)C3=CC=CC=C3C)CN4C=NC5=C(N=CN=C54)N
Procedure, shortened: (§1)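 The values are log-two fold changes in thermal stability compared with solvent controls and come from duplicates. They were obtained by TMTpro 16plex LC-MS/MS, with channel sums equalised, on the supernatant after 21,000xg for 90 min. That supernatant came from crude K562 extract at 1 mg/mL protein treated with 10 μM compound for 30 min, heated for 3 min across 48°C-58°C, pooled and brought to 0.5% NP-40 at 4°C.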

[2] = compound: Cc1sc2c(c1C)C(c1ccc(Cl)cc1)=N[C@@H](CC(=O)OC(C)(C)C)c1nnc(C)n1-2
Procedure, shortened: as §1

[3] = compound: c1ccc([C@@H]2C[C@H]2NC2CCNCC2)cc1
Procedure, shortened: as §1

[4] = compound: C1=CC=C(C=C1)[C@H](COC2=CC3=C(C=C2)NC(=O)N3)NC(=O)C4=CC=CN(C4=O)CC5=CC(=C(C=C5)F)F
Procedure, shortened: as §1

[5] = compound: CC1=C(SC2=C1C(=N[C@H](C3=NN=C(N32)C)CC(=O)N)C4=CC=C(C=C4)Cl)C
Procedure, shortened: as §1

Measured: log2 fold change

PNPLA4 (UniProt P41247)
Chain of UniProt P41247 (P41247 whole entry, looked up): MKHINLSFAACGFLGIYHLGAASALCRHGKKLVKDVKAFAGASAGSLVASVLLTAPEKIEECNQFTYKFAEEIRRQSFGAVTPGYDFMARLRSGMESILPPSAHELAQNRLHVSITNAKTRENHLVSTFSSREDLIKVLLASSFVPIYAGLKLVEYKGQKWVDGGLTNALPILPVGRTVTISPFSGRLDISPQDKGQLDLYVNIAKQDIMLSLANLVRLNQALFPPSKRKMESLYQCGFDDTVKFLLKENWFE
inactive: [1] -0.009 | [2] 0.201 | [3] -0.019

PRKD3 (UniProt O94806)
Chain of UniProt O94806 (O94806 whole entry, looked up): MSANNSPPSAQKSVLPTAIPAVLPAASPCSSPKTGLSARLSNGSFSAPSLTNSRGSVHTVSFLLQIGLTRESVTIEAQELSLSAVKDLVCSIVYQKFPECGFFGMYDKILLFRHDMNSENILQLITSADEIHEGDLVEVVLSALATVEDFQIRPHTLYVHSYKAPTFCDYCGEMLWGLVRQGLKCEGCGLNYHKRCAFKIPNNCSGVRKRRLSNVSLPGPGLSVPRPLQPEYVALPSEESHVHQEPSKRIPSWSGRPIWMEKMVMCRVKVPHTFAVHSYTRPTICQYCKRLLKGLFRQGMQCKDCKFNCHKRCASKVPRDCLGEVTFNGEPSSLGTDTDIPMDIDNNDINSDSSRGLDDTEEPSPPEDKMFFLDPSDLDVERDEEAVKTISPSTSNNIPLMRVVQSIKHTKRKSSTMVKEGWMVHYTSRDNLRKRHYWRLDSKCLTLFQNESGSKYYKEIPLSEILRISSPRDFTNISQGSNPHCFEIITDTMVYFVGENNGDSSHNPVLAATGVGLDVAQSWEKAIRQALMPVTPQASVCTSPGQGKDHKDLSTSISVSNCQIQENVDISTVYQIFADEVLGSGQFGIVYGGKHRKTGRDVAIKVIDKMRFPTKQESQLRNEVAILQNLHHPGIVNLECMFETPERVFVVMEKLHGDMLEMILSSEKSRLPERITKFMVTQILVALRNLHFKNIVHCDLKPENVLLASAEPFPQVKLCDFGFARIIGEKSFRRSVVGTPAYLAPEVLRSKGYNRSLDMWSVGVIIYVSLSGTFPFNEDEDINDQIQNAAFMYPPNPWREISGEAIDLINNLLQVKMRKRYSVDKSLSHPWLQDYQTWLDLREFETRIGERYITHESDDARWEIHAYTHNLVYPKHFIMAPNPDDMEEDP
inactive: [4] 0.035 | [5] 0 | [1] 0.206 | [3] -0.386

NA (UniProt Q4G0T1)
inactive: [2] -0.027 | [3] -0.025

PRG4 (UniProt Q92954)
inactive: [4] 0.03 | [5] -0.081 | [2] -0.059
active: [3] -1.18

PDIA4, A0A499FI48
inactive: [2] 0.083 | [3] 0.564

PPP1R11 (UniProt O60927)
Chain of UniProt O60927 (O60927 whole entry, looked up): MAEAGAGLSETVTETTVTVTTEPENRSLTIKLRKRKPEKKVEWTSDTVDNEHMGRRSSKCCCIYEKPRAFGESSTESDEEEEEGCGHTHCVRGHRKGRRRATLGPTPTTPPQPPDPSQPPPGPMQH
inactive: [4] -0.025 | [5] -0.095 | [2] 0.014 | [3] 0.001

PRADC1 (UniProt Q9BSG0)
Chain of UniProt Q9BSG0 (Q9BSG0 whole entry, looked up): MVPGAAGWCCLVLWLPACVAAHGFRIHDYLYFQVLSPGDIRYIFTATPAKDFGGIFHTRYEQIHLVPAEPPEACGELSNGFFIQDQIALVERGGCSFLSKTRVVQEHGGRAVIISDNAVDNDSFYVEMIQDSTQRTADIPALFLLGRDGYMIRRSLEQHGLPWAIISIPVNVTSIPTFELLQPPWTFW
inactive: [4] 0.267 | [5] 0.021 | [2] -0.029 | [3] 0.018

POM121C (UniProt A8CG34)
Chain of UniProt A8CG34 (A8CG34 whole entry, looked up): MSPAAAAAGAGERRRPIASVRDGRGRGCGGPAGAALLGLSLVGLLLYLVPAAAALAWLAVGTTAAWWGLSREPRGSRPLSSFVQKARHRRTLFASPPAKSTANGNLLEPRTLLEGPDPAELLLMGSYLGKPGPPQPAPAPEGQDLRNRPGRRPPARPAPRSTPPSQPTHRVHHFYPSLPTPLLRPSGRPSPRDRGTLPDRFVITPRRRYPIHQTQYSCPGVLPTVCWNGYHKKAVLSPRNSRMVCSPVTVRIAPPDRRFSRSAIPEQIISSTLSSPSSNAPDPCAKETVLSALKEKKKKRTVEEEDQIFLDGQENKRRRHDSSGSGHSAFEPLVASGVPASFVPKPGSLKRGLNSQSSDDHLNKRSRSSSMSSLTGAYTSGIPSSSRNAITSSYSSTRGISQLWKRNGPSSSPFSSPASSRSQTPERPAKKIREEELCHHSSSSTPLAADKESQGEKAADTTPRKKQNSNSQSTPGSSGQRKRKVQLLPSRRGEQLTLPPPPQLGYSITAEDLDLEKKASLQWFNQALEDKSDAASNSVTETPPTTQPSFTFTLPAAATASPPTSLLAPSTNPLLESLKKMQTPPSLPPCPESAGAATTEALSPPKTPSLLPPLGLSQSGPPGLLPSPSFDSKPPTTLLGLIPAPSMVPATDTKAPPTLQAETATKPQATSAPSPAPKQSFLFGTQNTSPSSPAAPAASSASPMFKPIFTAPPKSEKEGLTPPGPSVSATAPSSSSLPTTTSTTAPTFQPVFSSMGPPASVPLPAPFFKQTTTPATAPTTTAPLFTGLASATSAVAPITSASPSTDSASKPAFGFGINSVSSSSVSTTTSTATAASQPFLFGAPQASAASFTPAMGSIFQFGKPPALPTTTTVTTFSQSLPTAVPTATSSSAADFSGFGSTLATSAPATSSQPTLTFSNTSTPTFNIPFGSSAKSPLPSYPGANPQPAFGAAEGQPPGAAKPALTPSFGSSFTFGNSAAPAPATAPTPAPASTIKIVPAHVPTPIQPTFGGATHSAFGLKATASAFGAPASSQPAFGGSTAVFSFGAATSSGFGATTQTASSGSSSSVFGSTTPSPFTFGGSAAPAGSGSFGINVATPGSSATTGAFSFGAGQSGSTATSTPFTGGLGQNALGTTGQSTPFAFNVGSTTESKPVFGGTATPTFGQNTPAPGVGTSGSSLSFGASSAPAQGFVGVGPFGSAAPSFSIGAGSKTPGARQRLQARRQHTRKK
inactive: [4] 0.058 | [5] 0.042 | [3] -0.02

POLR2F (UniProt U3KPV3)
inactive: [2] -0.113

PDE4DIP (UniProt E9PS60)
inactive: [1] 0.074 | [2] -0.12 | [3] -0.257

PUM1 isoform 3 (UniProt Q14671)
inactive: [4] -0.057 | [5] 0.048 | [1] 0.024 | [2] -0.003 | [3] 0.054

PDAP1 (UniProt Q13442)
inactive: [4] 0.004 | [5] 0.042 | [1] 0.008 | [2] 0.084 | [3] -0.112

PRKRA (UniProt O75569)
Chain of UniProt O75569 (O75569 whole entry, looked up): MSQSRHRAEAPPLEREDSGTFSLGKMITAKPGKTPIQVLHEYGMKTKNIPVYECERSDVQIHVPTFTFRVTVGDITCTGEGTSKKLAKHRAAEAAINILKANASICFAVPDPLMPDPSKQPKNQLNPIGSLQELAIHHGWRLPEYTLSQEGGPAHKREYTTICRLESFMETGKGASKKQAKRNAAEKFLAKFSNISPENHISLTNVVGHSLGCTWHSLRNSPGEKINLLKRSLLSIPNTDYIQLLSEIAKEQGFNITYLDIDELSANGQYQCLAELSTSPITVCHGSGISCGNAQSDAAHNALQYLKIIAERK
inactive: [4] -0.002 | [5] 0.027 | [1] 0.031 | [2] 0.029 | [3] 0.036

PDPK1 (UniProt O15530)
inactive: [5] 0 | [1] -0.035 | [2] 0.022 | [3] -0.069

PTP4A1 (UniProt Q93096)
inactive: [4] 0.047 | [5] 0.006 | [1] 0.012 | [2] -0.01 | [3] 0.041

PUF60 (UniProt Q9UHX1)
inactive: [4] -0.017 | [5] 0.006 | [1] 0.004 | [2] 0.028 | [3] 0.059

PHLDB1 (UniProt Q86UU1)
inactive: [4] -0.006 | [5] 0.007 | [1] 0.054 | [2] -0.027 | [3] 0.036

PIAS2 (UniProt O75928)
inactive: [1] 0.001 | [2] 0.046

PIGO (UniProt Q8TEQ8)
inactive: [4] -0.098 | [5] -0.058 | [1] -0.014 | [2] -0.023 | [3] 0.039

PYGO2 (UniProt Q9BRQ0)
Chain of UniProt Q9BRQ0 (Q9BRQ0 whole entry, looked up): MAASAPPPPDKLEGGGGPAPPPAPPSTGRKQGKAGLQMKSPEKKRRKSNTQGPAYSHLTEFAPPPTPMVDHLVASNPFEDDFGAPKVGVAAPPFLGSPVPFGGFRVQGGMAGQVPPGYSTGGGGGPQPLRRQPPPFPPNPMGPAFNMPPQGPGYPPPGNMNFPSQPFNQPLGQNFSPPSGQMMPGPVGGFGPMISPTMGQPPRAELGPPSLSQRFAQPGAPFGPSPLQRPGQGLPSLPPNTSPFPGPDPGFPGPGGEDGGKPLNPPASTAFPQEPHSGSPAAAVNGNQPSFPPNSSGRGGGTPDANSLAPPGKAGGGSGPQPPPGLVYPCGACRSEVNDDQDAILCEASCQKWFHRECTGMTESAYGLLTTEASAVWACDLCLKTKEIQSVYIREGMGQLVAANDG
inactive: [4] 0.064 | [5] 0.031 | [2] 0.024 | [3] 0.011

PGPEP1 (UniProt Q9NXJ5)
Chain of UniProt Q9NXJ5 (Q9NXJ5 whole entry, looked up): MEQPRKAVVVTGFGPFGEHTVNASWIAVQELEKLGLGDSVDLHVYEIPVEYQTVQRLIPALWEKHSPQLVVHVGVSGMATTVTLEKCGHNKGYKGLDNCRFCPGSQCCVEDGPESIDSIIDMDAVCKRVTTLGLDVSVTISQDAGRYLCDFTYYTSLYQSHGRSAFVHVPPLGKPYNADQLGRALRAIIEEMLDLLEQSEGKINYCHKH
inactive: [4] 0.027 | [5] -0.071 | [1] -0.013 | [2] -0.025 | [3] 0.012

PFN3 (UniProt P60673)
inactive: [1] 0.072 | [3] -0.004

PTK2 isoform 2 (UniProt Q05397)
Chain of UniProt Q05397 (Q05397 whole entry, looked up): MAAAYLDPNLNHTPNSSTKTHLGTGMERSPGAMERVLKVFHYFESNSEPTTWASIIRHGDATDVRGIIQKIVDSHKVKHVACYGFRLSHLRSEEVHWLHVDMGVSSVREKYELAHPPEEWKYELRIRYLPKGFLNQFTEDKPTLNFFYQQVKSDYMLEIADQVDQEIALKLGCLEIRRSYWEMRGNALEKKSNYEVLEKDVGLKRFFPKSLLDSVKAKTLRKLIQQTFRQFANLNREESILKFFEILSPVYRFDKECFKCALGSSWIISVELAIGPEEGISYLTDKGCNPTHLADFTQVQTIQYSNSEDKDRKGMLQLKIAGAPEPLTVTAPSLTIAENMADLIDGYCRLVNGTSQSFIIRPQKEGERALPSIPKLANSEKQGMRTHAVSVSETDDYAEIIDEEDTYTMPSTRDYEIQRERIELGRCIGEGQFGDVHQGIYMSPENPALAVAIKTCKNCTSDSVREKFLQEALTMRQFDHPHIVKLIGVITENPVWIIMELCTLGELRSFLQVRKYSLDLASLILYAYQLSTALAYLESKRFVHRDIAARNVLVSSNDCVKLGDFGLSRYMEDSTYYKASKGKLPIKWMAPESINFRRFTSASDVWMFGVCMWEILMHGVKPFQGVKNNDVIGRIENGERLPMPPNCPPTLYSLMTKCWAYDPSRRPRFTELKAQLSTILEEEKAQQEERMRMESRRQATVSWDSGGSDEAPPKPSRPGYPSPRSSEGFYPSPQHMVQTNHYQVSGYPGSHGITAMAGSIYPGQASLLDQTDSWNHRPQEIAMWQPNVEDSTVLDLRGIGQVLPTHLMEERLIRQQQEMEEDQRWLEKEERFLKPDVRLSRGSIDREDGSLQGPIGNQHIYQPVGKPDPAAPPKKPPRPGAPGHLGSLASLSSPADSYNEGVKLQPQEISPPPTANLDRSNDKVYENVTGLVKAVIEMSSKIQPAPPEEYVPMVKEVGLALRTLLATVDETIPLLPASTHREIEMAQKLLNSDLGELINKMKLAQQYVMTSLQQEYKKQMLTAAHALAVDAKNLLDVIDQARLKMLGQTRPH
inactive: [4] 0.07 | [5] 0.081 | [2] -0.324

PUF60 isoform 2 (UniProt Q9UHX1)
inactive: [4] 0.091 | [5] 0.109 | [1] 0.035 | [3] 0.238

PFN1 (UniProt P07737)
Chain of UniProt P07737 (P07737 whole entry, looked up): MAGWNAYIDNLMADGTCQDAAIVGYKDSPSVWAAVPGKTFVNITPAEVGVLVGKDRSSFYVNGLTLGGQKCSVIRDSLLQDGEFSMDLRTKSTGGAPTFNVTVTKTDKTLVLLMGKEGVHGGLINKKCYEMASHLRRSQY
inactive: [4] -0.004 | [5] 0.009 | [1] 0 | [2] -0.004 | [3] -0.007

PRR4 (UniProt Q16378)
inactive: [1] -0.076 | [3] -0.269

POLR2M (UniProt Q6EEV4)
inactive: [4] 0.01 | [5] 0.042 | [1] -0.084 | [2] 0.132 | [3] 0.012

PHKG1 isoform 2 (UniProt Q16816)
inactive: [1] -0.375 | [2] -0.054 | [3] -0.493

PCBP2 (UniProt F8VRH0)
inactive: [3] 0.232

PRRC2A (UniProt P48634)
inactive: [4] -0.047 | [5] 0.003 | [1] 0.001 | [2] 0.017 | [3] -0.02

PTS (UniProt Q03393)
Chain of UniProt Q03393 (Q03393 whole entry, looked up): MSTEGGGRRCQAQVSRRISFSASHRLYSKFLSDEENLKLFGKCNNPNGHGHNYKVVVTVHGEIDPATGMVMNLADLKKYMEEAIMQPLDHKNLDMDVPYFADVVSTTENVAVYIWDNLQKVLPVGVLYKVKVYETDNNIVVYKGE
inactive: [4] -0.024 | [1] 0.032 | [2] -0.093 | [3] 0.022
active: [5] -0.274

PPME1 (UniProt Q9Y570)
inactive: [4] 0.057 | [5] -0.02 | [2] 0.06

PIP5K1A (UniProt Q99755)
inactive: [4] -0.058 | [5] 0.067 | [2] 0.059 | [3] -0.096
